Measurements reported in PubChem BioAssay AID1159580 (chemical genetic matrix, 2015).
Among all 5,500 compounds or so, about 2,000 (36%) were called active. Roughly 18% stayed inconclusive and do not appear here. The list shows a part of the results. Unmarked numbers belong to inactive results. No stated cut-off is given here; in the data, active means normalized growth mostly below about 0.91 (no sharp cut-off); inconclusive means no clear call, values can overlap the other calls; inactive means mostly above about 0.92.

Test: chemical genetic growth profiling, strain panel (AID 1159580);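 further: tested at 20 µM; growth read once vehicle control cultures reached saturation at 30 °C; 1 = growth at the plate median or of vehicle wells; lower values mean less growth of the strain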
Settings: growth OD

## C#C[C@]1(O)CCC2C3CCC4=Cc5oncc5C[C@]4(C)C3CC[C@@]21C (some centres not stated)
S. cerevisiae deletion strains, locus YJR066W, strain TOR1, hits give low values
  normalized growth: 0.956
S. cerevisiae deletion strains, locus YKL009W, strain mrt4, hits give low values
  normalized growth: 0.954
S. cerevisiae deletion strains, locus YKL068W, hits give low values
  normalized growth: 0.922 (active)
S. cerevisiae deletion strains, locus YKL085W, strain MDH1 (second series), hits give low values
  normalized growth: 0.889 (active)
S. cerevisiae deletion strains, locus YKL085W, strain MDH1, hits give low values
  normalized growth: 0.889 (active)
S. cerevisiae deletion strains, locus YKL160W, strain elf1, hits give low values
  normalized growth: 0.925
S. cerevisiae deletion strains, locus YKR001C, strain vps1, hits give low values
  normalized growth: 0.831 (active)
S. cerevisiae deletion strains, locus YKR026C, strain gcn3, hits give low values
  normalized growth: 0.948
S. cerevisiae deletion strains, locus YKR091W, strain srl3, hits give low values
  normalized growth: 0.964
S. cerevisiae deletion strains, locus YLL001W, strain dnm1, hits give low values
  normalized growth: 0.921
S. cerevisiae deletion strains, locus YLL026W, hits give low values
  normalized growth: 0.94
S. cerevisiae deletion strains, locus YLL041C, strain sdh2, hits give low values
  normalized growth: 0.961
S. cerevisiae deletion strains, locus YLR027C, strain aat2, hits give low values
  normalized growth: 0.911 (active)
S. cerevisiae deletion strains, locus YLR039C, strain RIC1, hits give low values
  normalized growth: 0.574 (active)
S. cerevisiae deletion strains, locus YLR058C, strain SHM2, hits give low values
  normalized growth: 0.898
S. cerevisiae deletion strains, locus YLR102C, strain apc9, hits give low values
  normalized growth: 0.949
S. cerevisiae deletion strains, locus YLR113W, strain HOG1, hits give low values
  normalized growth: 0.95
S. cerevisiae deletion strains, locus YLR221C, strain rsa3, hits give low values
  normalized growth: 0.957
S. cerevisiae deletion strains, locus YLR258W, strain gsy2, hits give low values
  normalized growth: 0.955
S. cerevisiae deletion strains, locus YLR262C, strain YPT6 (second series), hits give low values
  normalized growth: 0.792 (active)
S. cerevisiae deletion strains, locus YLR262C, strain YPT6, hits give low values
  normalized growth: 0.565 (active)
S. cerevisiae deletion strains, locus YLR268W, strain sec22, hits give low values
  normalized growth: 0.838 (active)
S. cerevisiae deletion strains, locus YLR320W, strain mms22, hits give low values
  normalized growth: 0.914
S. cerevisiae deletion strains, locus YLR330W, strain CHS5, hits give low values
  normalized growth: 0.902 (active)
S. cerevisiae deletion strains, locus YLR342W, strain FKS1 (second series), hits give low values
  normalized growth: 0.926
S. cerevisiae deletion strains, locus YLR342W, strain FKS1, hits give low values
  normalized growth: 0.875 (active)
S. cerevisiae deletion strains, locus YLR357W, strain rsc2, hits give low values
  normalized growth: 0.944
S. cerevisiae deletion strains, locus YLR370C, strain arc18, hits give low values
  normalized growth: 0.975
S. cerevisiae deletion strains, locus YLR371W, strain rom2, hits give low values
  normalized growth: 0.852 (active)
S. cerevisiae deletion strains, locus YLR384C, strain iki3, hits give low values
  normalized growth: 0.958
S. cerevisiae deletion strains, locus YLR418C, strain cdc73, hits give low values
  normalized growth: 0.645 (active)
S. cerevisiae deletion strains, locus YML016C, strain PPZ1, hits give low values
  normalized growth: 0.935
S. cerevisiae deletion strains, locus YML032C, strain rad52, hits give low values
  normalized growth: 0.928
S. cerevisiae deletion strains, locus YML120C, strain ndi1, hits give low values
  normalized growth: 0.924
S. cerevisiae deletion strains, locus YML124C, strain tub3, hits give low values
  normalized growth: 0.92 (active)
S. cerevisiae deletion strains, locus YMR058W, strain fet3, hits give low values
  normalized growth: 0.938
S. cerevisiae deletion strains, locus YMR078C, strain ctf18, hits give low values
  normalized growth: 0.923
S. cerevisiae deletion strains, locus YMR125W, strain sto1, hits give low values
  normalized growth: 0.94
S. cerevisiae deletion strains, locus YMR129W, hits give low values
  normalized growth: 0.959
S. cerevisiae deletion strains, locus YMR205C, strain PFK2, hits give low values
  normalized growth: 0.92
S. cerevisiae deletion strains, locus YMR223W, strain ubp8, hits give low values
  normalized growth: 0.953
S. cerevisiae deletion strains, locus YMR231W, strain pep5, hits give low values
  normalized growth: 0.965
S. cerevisiae deletion strains, locus YMR263W, strain SAP30, hits give low values
  normalized growth: 0.926
S. cerevisiae deletion strains, locus YMR307W, strain GAS1, hits give low values
  normalized growth: 0.73
S. cerevisiae deletion strains, locus YNL067W, strain RPL9B, hits give low values
  normalized growth: 0.927
S. cerevisiae deletion strains, locus YNL071W, strain lat1, hits give low values
  normalized growth: 0.841 (active)
S. cerevisiae deletion strains, locus YNL183C, strain NPR1, hits give low values
  normalized growth: 0.95
S. cerevisiae deletion strains, locus YNL209W, strain ssb2, hits give low values
  normalized growth: 0.991
S. cerevisiae deletion strains, locus YNL233W, strain BNI4, hits give low values
  normalized growth: 0.843 (active)
S. cerevisiae deletion strains, locus YNL248C, strain rpa49, hits give low values
  normalized growth: 0.982
S. cerevisiae deletion strains, locus YNL250W, strain rad50, hits give low values
  normalized growth: 0.928
S. cerevisiae deletion strains, locus YNL271C, strain bni1, hits give low values
  normalized growth: 0.908 (active)
S. cerevisiae deletion strains, locus YNL298W, strain CLA4, hits give low values
  normalized growth: 0.953
S. cerevisiae deletion strains, locus YNL307C, strain MCK1, hits give low values
  normalized growth: 0.759 (active)
S. cerevisiae deletion strains, locus YNL322C, strain KRE1 (second series), hits give low values
  normalized growth: 0.945
S. cerevisiae deletion strains, locus YNR049C, strain mso1, hits give low values
  normalized growth: 0.961
S. cerevisiae deletion strains, locus YNR052C, strain pop2, hits give low values
  normalized growth: 0.956
S. cerevisiae deletion strains, locus YOL012C, strain htz1
  normalized growth: 0.535
S. cerevisiae deletion strains, locus YOL147C, strain pex11, hits give low values
  normalized growth: 0.899 (active)
S. cerevisiae deletion strains, locus YOR001W, strain rrp6, hits give low values
  normalized growth: 0.972
S. cerevisiae deletion strains, locus YOR061W, strain CKA2, hits give low values
  normalized growth: 0.904
S. cerevisiae deletion strains, locus YOR069W, strain VPS5, hits give low values
  normalized growth: 0.955
S. cerevisiae deletion strains, locus YOR070C, strain gyp1, hits give low values
  normalized growth: 0.975
S. cerevisiae deletion strains, locus YOR080W, strain dia2, hits give low values
  normalized growth: 0.957
S. cerevisiae deletion strains, locus YOR083W, strain WHI5, hits give low values
  normalized growth: 0.941
S. cerevisiae deletion strains, locus YOR106W, strain vam3, hits give low values
  normalized growth: 0.963
S. cerevisiae deletion strains, locus YOR136W, strain idh2, hits give low values
  normalized growth: 0.922
S. cerevisiae deletion strains, locus YOR144C, strain elg1, hits give low values
  normalized growth: 0.914 (active)
S. cerevisiae deletion strains, locus YOR184W, strain ser1, hits give low values
  normalized growth: 0.59 (active)
S. cerevisiae deletion strains, locus YOR231W, strain MKK1, hits give low values
  normalized growth: 0.988
S. cerevisiae deletion strains, locus YOR265W, strain rbl2, hits give low values
  normalized growth: 0.966
S. cerevisiae deletion strains, locus YOR270C, strain vph1, hits give low values
  normalized growth: 0.824
S. cerevisiae deletion strains, locus YOR290C, strain snf2, hits give low values
  normalized growth: 1
S. cerevisiae deletion strains, locus YOR316C, strain cot1, hits give low values
  normalized growth: 0.925
S. cerevisiae deletion strains, locus YPL051W, strain arl3, hits give low values
  normalized growth: 0.945
S. cerevisiae deletion strains, locus YPL055C, strain LGE1, hits give low values
  normalized growth: 0.75 (active)
S. cerevisiae deletion strains, locus YPL078C, strain atp4, hits give low values
  normalized growth: 0.902
S. cerevisiae deletion strains, locus YPL106C, strain sse1, hits give low values
  normalized growth: 0.984
S. cerevisiae deletion strains, locus YPL240C, strain hsp82, hits give low values
  normalized growth: 0.967
S. cerevisiae deletion strains, locus YPL241C, strain CIN2, hits give low values
  normalized growth: 0.931
S. cerevisiae deletion strains, locus YPL256C, strain CLN2, hits give low values
  normalized growth: 0.975
S. cerevisiae deletion strains, locus YPR119W, strain clb2, hits give low values
  normalized growth: 0.915 (active)
S. cerevisiae deletion strains, locus YPR141C, strain kar3, hits give low values
  normalized growth: 0.895 (active)
S. cerevisiae deletion strains, locus YPR163C, strain tif3, hits give low values
  normalized growth: 0.877 (active)
S. cerevisiae deletion strains, locus YPR167C, strain met16, hits give low values
  normalized growth: 0.926
S. cerevisiae deletion strains, strain wtn01, hits give low values
  normalized growth: 0.887 (active)
S. cerevisiae strains, strain wild type, hits give low values
  normalized growth: 0.911
